We go through 98 compounds from PubChem BioAssay AID651803 (National Center for Advancing Translational Sciences (NCATS), 2012).

In all, about 1,200 compounds went through this assay and fewer than 10 were called active. The call rests on the fitted dose curve; in most records, active means well fitted curve in the direction sought with a large enough effect; inconclusive means small, poorly fitted or top-dose-only effect, or another doubt; inactive means no such curve, though single readings can be large or run the other way. Only a sample is shown. Residues, ends and D or L forms follow the SMILES beside them.

Chain of Transcriptional regulator ERG (Homo sapiens) (P11308 whole entry, looked up, the tested form may be a part): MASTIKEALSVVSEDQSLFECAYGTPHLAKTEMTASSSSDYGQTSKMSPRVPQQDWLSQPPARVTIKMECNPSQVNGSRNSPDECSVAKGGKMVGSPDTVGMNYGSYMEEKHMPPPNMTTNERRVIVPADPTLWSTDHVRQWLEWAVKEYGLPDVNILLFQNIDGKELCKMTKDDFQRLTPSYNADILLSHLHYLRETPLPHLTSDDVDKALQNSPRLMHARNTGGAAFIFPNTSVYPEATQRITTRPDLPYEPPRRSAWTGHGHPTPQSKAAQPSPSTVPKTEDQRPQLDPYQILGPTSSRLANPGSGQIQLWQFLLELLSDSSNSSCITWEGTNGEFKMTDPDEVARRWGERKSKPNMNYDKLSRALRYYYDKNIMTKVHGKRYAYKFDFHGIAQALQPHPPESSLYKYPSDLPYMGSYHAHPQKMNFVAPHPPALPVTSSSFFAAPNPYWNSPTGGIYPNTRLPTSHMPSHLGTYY

This test concerns the target Transcriptional regulator ERG (Homo sapiens) (UniProt P11308). The experiment in a line: qHTS for Small Molecule Inhibitors of the ERG Ets/DNA interaction: TR assay against cherry picks. To be noted: ERG Ets domain-DNA fluorescence polarization, Texas red probe; series mostly up to 154 µM. An excerpt: The Ets family of proteins is a family of ~30 conserved transcription factors defined by the presence of an ~85 amino acid domain referred to as the Ets domain, which mediates sequence-specific DNA binding to a core DNA element GGAA/T.The Ets family member ERG has been linked to several neoplasms. […] More extensive studies of the effects of over-expression of ERG in prostate cells have recently been carried out and have shown that over-expression of ERG results in increased invasion. […] We will carry out a high throughout screen to identify inhibitors of the interaction between ERG and DNA using a fluorescence polarization (FP) assay with a His-tagged ERG Ets domain and fluorescently-labeled DNA probes to develop small molecule inhibitors of this interaction as probes to test this hypothesis and lay the groundwork for the development of targeted therapies against ERG. This is the confirmation against the cherry picks in theprimary screening assay. NIH Molecular Libraries Probe Production Network [MLPCN] NIH Chemical Genomics Center [NCGC] Grant: NS066464 PI Name: John Bushweller, University of Virgina
1.5 ul of protein solution (1 uM ERG domain in 300mM KCl, 50mM Tris-HCl, 1mM EDTA, 1mM DTT, pH 7.5); 20 nl Control plate and compound library plate; 1.5 ul mixture of 5 nM Fluorescein-DNA and 100nM Texas-615-DNA solution in same buffer as above solution; measure fluorescence polarization sequentially for fluorescein (Excitation = 480 nm, Emission = 535s, 535p nm) and Texas red (Excitation = 555 nm, Emission = 632s, 632p nm).
For orientation: Quantitative high-throughput screening tests each substance at several concentrations.
Consider `Cc1ccccc1OCc1nnc(SCC(=O)Nc2ccc(N3CCOCC3)c(Cl)c2)n1C`, for which the outcome was inactive. For `O=C(O)c1cc(O)c2c(c1)[C@H]([C@H]1c3cc(C(=O)O)cc(O)c3C(=O)c3c(O[C@@H]4O[C@H](CO)[C@@H](O)[C@H](O)[C@H]4O)cccc31)c1cccc(OC3O[C@H](CO)[C@@H](O)[C@H](O)[C@H]3O)c1C2=O` (stereo partly drawn) the value was “inactive”; for `COc1ccccc1CN(C)C(=O)C(NC(=O)Cc1cccc2ccccc12)C(C)C` (stereo not drawn), “inactive”; for `O=C(CN1C=NS(=O)(=O)c2ccccc21)Nc1ccc(Br)cc1`, “inactive”.

`Cc1ccc(S(=O)(=O)NCC(=O)N(CC(=O)NCC2CCCO2)c2cccc(F)c2)cc1` (stereo not drawn): the result was inactive. For `Clc1ccc(SCc2nc3ccccc3[nH]2)cc1` the value was “inactive”. With `CCc1n[nH]c(=S)n1/N=C/c1ccc(N(C)c2ccccc2)cc1`, the compound was classed as inactive. With `CNC(=O)c1cccc(-n2c(C)nc3cccnc32)c1C`, the compound was called inactive.

`Cc1ccc(/C=C2\SC(N3CCCCC3)=NC2=O)cc1`: the result was inactive.

Consider `CCc1cccc(NC(=O)C2CCCN(S(=O)(=O)c3ccc4[nH]c(=O)ccc4c3)C2)c1` (stereo not drawn), for which the call was inactive. For `COc1ccc(-c2ccc(SCC(=O)NCc3ccc4c(c3)OCO4)nn2)cc1OC` the value was “inactive”; for `C=CCn1c(=O)[nH]c2cc(C(=O)N3CC=C(c4ccccc4)CC3)ccc2c1=O`, “inactive”.

For `COc1ccccc1CNC(=O)CCNC(=O)C1CCN(S(=O)(=O)c2ccccc2)CC1`, the call was inactive. For `Oc1ccc(Nc2ccc3ccccc3c2)cc1` the value was “inactive”. Regarding `Cc1ccc(OCC(=O)OCC(=O)c2ccccc2)cc1C`, the compound was classed as inactive. `CC(C)N1CCC(N2CCN(Cc3cccc4nonc34)CC2CCO)CC1` (stereo not drawn): the result was inactive.

As for `O=C(O)CNC(=O)/C(=C\c1ccc2c(c1)OCO2)NC(=O)c1ccc(Br)cc1`, the result was inactive. Turning to `O=C(COc1coc(CN2CCCc3ccccc32)cc1=O)Nc1cccc([N+](=O)[O-])c1`, the result was inactive. For the compound `COc1cccc(CC2(CO)CCN(S(=O)(=O)N(C)C)CC2)c1`, the call was inactive. As for `CCOc1cc(C2c3c(oc4ccccc4c3=O)C(=O)N2Cc2ccc(OC)cc2)ccc1O` (stereo not drawn), the compound was classed as inactive. For `Cc1cccc(-c2oc3ccccc3c2-c2ccc3c(c2)OCO3)c1` the value was “inactive”. Take `Cc1ncc([N+](=O)[O-])n1CC(=O)N/N=C/c1ccc(F)cc1`: the outcome was inactive.

As for `Cc1ccc(C(=O)Nc2ccc(C(=O)N/N=C/c3c[nH]c4ccccc34)cc2)cc1`, the result was inactive. Turning to `Cc1ccc(/C=C2\Sc3ccccc3C2=O)s1`, the result was inactive. For `COc1ccc([C@@H](NC(=O)OC(C)(C)C)C(=O)OC(C)(C)C)cc1` the value was “inactive”; for `O=c1ccc(-c2ccc(S(=O)(=O)Nc3cccc(Br)c3)o2)n[nH]1`, “inactive”. For `Nn1c(Cc2ccccc2)nc2sc3c(c2c1=O)CCC3` the value was “inactive”; for `CCCN(CCC)Cc1c(C(=O)N/N=C/c2cccs2)nnn1-c1nonc1N`, “inactive”.

As to `Cn1c(CNC(=O)CNC(=O)c2ccc(C(C)(C)C)cc2)cc(=O)n(C)c1=O`, the compound was called inactive. For the compound `C/C(=N\Nc1ccc(C#N)cc1[N+](=O)[O-])c1ccc(C)o1`, the compound was called inactive. `CC(=O)Nc1ccc(NC(=O)C(C)OC(=O)C2CCN(S(=O)(=O)c3ccc4c(c3)OCCO4)CC2)cc1` (stereo not drawn): the outcome was inactive. Consider `CCS(=O)(=O)N1CCC(C(=O)OCC(=O)c2ccc(Br)cc2)CC1`, for which the compound was called inactive.

Turning to `Cn1c(SCC(=O)N2CCN(C(=O)c3ccco3)CC2)nnc1-c1ccc(NS(C)(=O)=O)cc1`, the result was inactive.

As for `CCOC(=O)N1CCC(NC(=O)Cc2ccccc2)CC1`, the result was inactive. In the case of `CC(=O)NC(Cc1ccccc1)C(=O)NC(Cc1ccccc1)C(=O)O` (stereo not drawn) (Ac-Phe-Phe-OH; configuration not given here), the outcome was inactive. For `COc1ccccc1C(=O)Nn1c(-c2cccs2)nc2ccccc2c1=O` the value was “inactive”; for `Cc1c(OC(C(=O)O)c2ccccc2)ccc2c(-c3ccccc3)cc(=O)oc12` (stereo not drawn), “inactive”. For `COc1cc(C(=O)Cc2nc3ccccc3n2C)cc(OC)c1OC` the value was “inactive”; for `CC(=O)Nc1ccc(NC(=O)Nc2ccc(C)cc2C)cc1`, “inactive”; for `CCOc1ccc(N/C(SCc2cccc([N+](=O)[O-])c2)=C(/C#N)C(N)=O)cc1`, “inactive”. For `CC(C)(C)SC(=O)CC1NS(=O)(=O)OC2CCCCC12` (stereo not drawn) the value was “inactive”.

Turning to `Cc1cccn2c(=O)cc(COc3ccc(NC(=O)C(C)C)cc3)nc12`, the result was inactive. For `CCc1nnc2c(N3CCN(c4cccc(C(F)(F)F)c4)CC3)nc3ccccc3n12` the value was “inactive”; for `COC(=O)c1ccc2c(=O)n(CCN3CCOCC3)c(SCC(=O)Nc3ccc(OC)cc3OC)nc2c1`, “inactive”; for `COc1ccc(S(=O)(=O)N2CCc3ccccc32)cc1C(=O)N(CC(C)C)C1CCS(=O)(=O)C1` (stereo not drawn), “inactive”.

Regarding `FC(F)(F)COc1cc(-c2nnc(SCc3ccccc3)n2Cc2ccco2)cc(OCC(F)(F)F)n1`, the outcome was inactive. For `N/C(=N\c1nc2ccccc2o1)NC(=O)c1cccc(Br)c1` the value was “inactive”. With `Cc1ccccc1OCC(=O)Nc1ccc2[nH]ncc2c1`, the outcome was inactive. For `CCN1CCN(CCCN(Cc2cccs2)C(=S)Nc2ccccc2C)CC1` the value was “inactive”; for `Nc1ccc2nc3c(=O)n(CCc4ccccc4)c(=O)[nH]c3nc2c1`, “inactive”; for `CCOC(=O)C1=C(C)N(C[C@@H]2CC[C@@H](Cc3ccc(-c4ccccc4)cc3)O2)C(=O)NC1c1ccc([N+](=O)[O-])cc1` (stereo partly drawn), “inactive”. For `COc1cc(/C=C/C(=O)OCC(=O)NC(=O)NC2CCCCC2C)ccc1OC(F)F` (stereo not drawn) the value was “inactive”. For `O=S(=O)(NCCC1=CCCCC1)c1ccc(OC(F)(F)F)cc1` the value was “inactive”. With `CCN1C(=O)CSc2ccc(C(=O)NC3CCCCC3)cc21`, the result was inactive. For `COc1ccc(C2(C(=O)Nc3ccc(OC)cc3OC)CCCC2)cc1` the value was “inactive”; for `CC1COc2ccccc2N1S(=O)(=O)c1ccc(Cl)cc1` (stereo not drawn), “inactive”. For `CCOC(=O)C1CCN(C(=O)c2cccc(S(=O)(=O)N3CCCc4ccccc43)c2)CC1` the value was “inactive”; for `O=C(Nc1cc2c(cc1Cl)-c1ccc([N+](=O)[O-])cc1C2=NO)C(F)(F)F`, “inactive”; for `CC(C)C(C(=O)O)N1CCS(=O)(=O)CC1` (stereo not drawn), “inactive”.

For `CCN(CC)c1ccc2cc(-c3nc(-c4cc(OC)c(OC)c(OC)c4)no3)c(=O)oc2c1`, the outcome was inactive. Take `CCOC(=O)c1ccc(NC(=O)c2cn(-c3ccccc3)nc2-c2ccc(OC)c(OC)c2)cc1`: the call was inactive.

Take `CC(OC(=O)C1CCN(S(=O)(=O)c2ccccc2C(F)(F)F)CC1)C(=O)N(C)Cc1ccccc1` (stereo not drawn): the compound was called inactive.

In the case of `CCOc1ccc(NC(=O)Cc2c(C(=O)O)n(C)c3ccccc23)cc1`, the result was inactive. With `CN(CC(=O)NC(=O)NC1CCCCC1)CC(=O)Nc1ccc(Cl)cc1`, the compound was called inactive. For `NC(=O)Nc1ccc(C(=O)OCC(=O)NC2CCCc3ccccc32)cc1` (stereo not drawn) the value was “inactive”; for `Cc1ccccc1S(=O)(=O)N(CC(O)CN1C(=O)NC(C)(C)C1=O)c1ccccc1` (stereo not drawn), “inactive”; for `Cn1cc2c(=O)n(/N=C/c3ccccc3)cnc2n1`, “inactive”. For `O=C(O)CN1C(=O)C(=O)N(Cc2ccc(C(F)(F)F)cc2)C1=O` the value was “inactive”; for `Cn1cccc1C(=O)OCC(=O)Nc1ccc2[nH]c(=O)[nH]c2c1`, “inactive”. For `CCC(C)NCCOc1ccc(C)cc1[N+](=O)[O-]` (stereo not drawn) the value was “inactive”. `CC(C)n1c(SCc2ccccc2F)nc2c1c(=O)n(C)c(=O)n2C`: the outcome was inactive. With `CCc1ccc2c(c1)c(=O)c(C(=O)c1ccc(C)cc1)cn2CC(=O)Nc1ccccc1C`, the compound was classed as inactive. Turning to `COc1ccc(C(=O)N2CCc3ccc(NC(=O)c4ccccn4)cc3C2)cc1F`, the result was inactive. For `CCN(CC(=O)Nc1ccc(N2CCOCC2)cc1)CC(=O)NC(C)(C)C` the value was “inactive”; for `Cc1ccc(C)c(N(CC(=O)NCc2ccco2)C(=O)CNS(=O)(=O)c2ccc(F)cc2)c1`, “inactive”. Consider `O=C(OCC(=O)N1CCN(c2ccccc2)CC1)c1cccc([N+](=O)[O-])c1`, for which the result was inactive. On to `O=C(Nc1ccc(NS(=O)(=O)c2ccc([N+](=O)[O-])cc2)cc1)c1ccco1`, for which the call was inactive.

For the compound `Oc1ccccc1CN1CCCC(N2CCN(c3cccc(C(F)(F)F)c3)CC2)C1` (stereo not drawn), the outcome was inactive.

In the case of `O=C(NNC(=O)c1sccc1-n1cccc1)Nc1ccccc1`, the outcome was inactive. For `CCOC(=O)c1c(NC(=O)C(C)Sc2cn(CCNC(=O)c3ccc(OC)c(OC)c3)c3ccccc23)sc2c1CCC2` (stereo not drawn) the value was “inactive”; for `CC(=O)NCc1ccc(S(=O)(=O)N2CCN(c3ccccn3)CC2)cc1`, “inactive”; for `CN(C(=O)COC(=O)c1cc(S(=O)(=O)N2CCOCC2)ccc1F)C1CCS(=O)(=O)C1` (stereo not drawn), “inactive”. In the case of `Cn1c(SCc2nnc(-c3ccccc3)o2)nc2ccccc21`, the outcome was inactive. On to `COc1cccc(OC)c1C(=O)Nn1c(-c2cccs2)nc2ccccc2c1=O`, for which the call was inactive. On to `Cc1cc(C)c2nc(NC(=O)[C@@H](NC(=O)c3cccc(S(=O)(=O)N4CCOCC4)c3)C(C)C)sc2c1`, for which the compound was classed as inactive. Consider `S=C(NCCc1ccccc1)Nc1ccc(Cl)cc1Cl`, for which the call was inactive.

For the compound `CN(C)Cc1cc2ccccc2c2c1COC2`, the call was inactive. On to `O=C(NCC1CCN(S(=O)(=O)c2ccccc2)CC1)Nc1ccc(F)cc1`, for which the result was inactive.

Take `O=C1/C(=C/c2cccs2)Sc2ccccc21`: the outcome was inactive. For the compound `Cc1ccc(N(CC(=O)NC2CCCC2)C(=O)CNC(=O)c2cccs2)c(C)c1`, the compound was classed as inactive.

Take `COc1ccc(N(C(=O)c2snc(C(N)=O)c2N)C(C(=O)NCC2CCCO2)c2ccc3ncccc3c2)cc1OC` (stereo not drawn): the compound was classed as inactive.

With `Cc1ccc(-c2[nH]c(-c3ccc(C(=O)O)cc3)nc2-c2ccccc2)cc1`, the compound was classed as inactive. On to `Cc1ccccc1OCc1nc(-c2ccc(NC(=O)c3ccc4c(c3)OCO4)cc2)no1`, for which the result was inactive. For `CCOCCCNCC(=O)Nc1ccc(S(=O)(=O)NC(C)CC)cc1` (stereo not drawn) the value was “inactive”; for `CC1CCN(C(=O)COC(=O)c2ccc(=O)n(Cc3ccccc3)n2)CC1`, “inactive”; for `C=CCN1C(=O)c2ccc(C(=O)Nc3ccccn3)cc2C1=O`, “inactive”. For `Cc1cccc(NC(=O)c2cc3ccccc3nc2C)c1` the value was “inactive”. For `CC(=O)Nc1ccc(S(=O)(=O)N[C@@H](C)C(=O)N2CCN(C/C=C/c3ccccc3)CC2)cc1`, the call was inactive.
